GRP78 ERSR act = induces the endoplasmic reticulum stress response in human glioma cells. AID 602332. U87-MG GRP78 promoter luciferase reporter, 16 h. hit rate 0.02% among 420,000. Potency, µM, for the others: at the highest dose activation, actives largely listed as activators; note: potency is the fitted concentration of half-maximal effect; series mostly up to about 76 µM; % of control where 0% means no effect; nearly all actives have a fitted effect of over 35% in size
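Stably transfected U87-MG human glioma cells carrying a GRP78-based luminescent sensor were seeded at 1000 cells/well, pin-dosed with compounds and incubated 16 h. Luciferase reagent was then added, and end-point luminescence was read after 10 min at room temperature.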
Vif-APOBEC3G blk = blocks the Vif interaction with human APOBEC3G; Q9HC16; HeLa A3G-eYFP + Vif (tagged APOBEC3G with the HIV-1 protein that degrades it), YFP fluorescence, overnight; Potency, µM (top dose mostly 46.1 µM), inactives show at the top dose activity, negative = active, most hits filed as inhibitors; hit rate 0.076% among 410,000; AID 602310; note: potency is the fitted concentration of half-maximal effect; % is set by controls: 0 for no effect and ±100 for the full control effect; nearly all actives have a fitted effect of over 60% in size
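HeLa cells stably expressing Vif and C-terminally eYFP-tagged A3G, seeded overnight at 37 deg C, then exposed to compound by pintool overnight at 37 deg C. Rise in yellow fluorescence (Ex 488/Em 500-530, Acumen) marks blocked Vif-driven A3G degradation.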
Vif-A3F inh = blocks the Vif interaction with APOBEC3F; HeLa A3F-eYFP + Vif (tagged APOBEC3F with the HIV-1 protein that degrades it), YFP fluorescence increase; Potency, µM (top dose mostly 46.1 µM), inactives show at the top dose activity, negative = active; hit rate 0.2% among 390,000; AID 602313; note: potency is the fitted concentration of half-maximal effect; % of control where 0% means no effect; nearly all actives have a fitted effect of over 65% in size
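Fluorescence increase (Ex 488/Em 500-530) after overnight compound treatment at 37 deg C flags inhibition of Vif-driven A3F-eYFP loss in stable HeLa A3F-eYFP/Vif cells seeded overnight beforehand.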
ALOX12 inh = ALOX12 (human) lipoxygenase inhibition | hit rate 1.1% among 580,000 | Potency, µM (series often up to 108 µM), for inactives: at the highest dose activity change, negative = inhibition, hits mostly inhibitors | purified 12hLO, xylenol orange hydroperoxide absorbance; note: potency is the fitted concentration of half-maximal effect; % is set by controls: 0 for no effect and ±100 for the full control effect
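Purified human 12hLO at 150 nM in 25 mM Hepes, 0.01% Triton X-100, pH 7.0, preincubated 15 min at room temperature with compound. Reaction started with 40 uM arachidonic acid, 30 min at room temperature. Hydroperoxide measured by Fe-xylenol orange, 573/405 nm absorbance ratio.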
TRPML1 ag = agonists of human TRPML1 channel | activation, % (no concentration beside the values) | AID 624414 | Q9GZU1 | TRPML1-expressing cells, Ca2+ dye fluorescence, FDSS | hit rate 0.12% among 410,000; in the data active = activation above about 50%; inconclusive = mostly about 30% to 49%; note: 0% is about no effect
Target sequence (Q9GZU1 whole entry, looked up): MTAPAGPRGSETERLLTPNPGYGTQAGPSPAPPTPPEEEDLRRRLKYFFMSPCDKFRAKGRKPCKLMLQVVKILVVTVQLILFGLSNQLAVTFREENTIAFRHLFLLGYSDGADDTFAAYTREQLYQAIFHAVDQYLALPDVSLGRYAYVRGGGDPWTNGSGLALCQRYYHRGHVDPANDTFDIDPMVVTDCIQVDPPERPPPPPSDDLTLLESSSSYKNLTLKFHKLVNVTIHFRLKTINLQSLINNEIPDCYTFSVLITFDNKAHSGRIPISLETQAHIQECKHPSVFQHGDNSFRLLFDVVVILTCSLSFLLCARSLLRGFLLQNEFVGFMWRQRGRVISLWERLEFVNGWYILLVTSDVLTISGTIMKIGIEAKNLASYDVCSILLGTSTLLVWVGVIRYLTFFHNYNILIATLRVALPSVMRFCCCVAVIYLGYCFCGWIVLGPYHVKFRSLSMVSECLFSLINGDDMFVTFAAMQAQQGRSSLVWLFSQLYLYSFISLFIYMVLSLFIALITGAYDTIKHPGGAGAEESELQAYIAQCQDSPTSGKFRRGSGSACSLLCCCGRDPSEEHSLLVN
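Cells: TRPML1-DL, 1X Tet inducer, ~16 h at 37 degrees C/5% CO2. Dye: ABD Ca8 no-wash + quencher, 45-90 min RT. Read: 10 s baseline, compound add, 110 s agonist phase; 54-4 EC80 (4uM final), 110 s antagonist phase.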
TRPML1 blocker = inhibitors of human TRPML1 channel | Q9GZU1 | TRPML1-inducible cells, Ca2+ dye fluorescence, FDSS; stronger effect = lower value; inhibition of EC80 agonist-evoked calcium signal | activity change, negative = inhibition, % (concentration not given with the values) | hit rate 0.02% among 390,000 | AID 624415; in the data active = activity change below about -50%; inconclusive = between about -30% and that limit;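 note: stimulus is agonist 54-4 at its EC80 concentration; % is set by controls: 0 for no effect and ±100 for the full control effect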
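TRPML1-DL cells, Tet-induced overnight (~16 h, 37 °C) at 1,500 cells/well, were loaded with Ca8 no-wash dye plus quencher for 45-90 min at room temperature. Compounds were pinned during FDSS kinetic reading; agonist 54-4 at EC80 (4 uM final) then added.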
Numbers without * were called inactive; ? = inconclusive; . = not tested or not shown; ! = not confirmed by another sample; [ ] = dose if it differs, or a comment. Hits are enriched below; roughly 1.3% of the tested compounds scored in any of these assays. Unless noted, calls come from the whole dose curve; as a rule, active = well fitted curve in the direction sought with a large enough effect; inconclusive = small, poorly fitted or top-dose-only effect, or another doubt; inactive = no such curve, though single readings can be large; an effect the other way counts as inactive or inconclusive.

SMILES	GRP78 ERSR act	Vif-APOBEC3G blk	Vif-A3F inh	ALOX12 inh	TRPML1 ag	TRPML1 blocker
COc1cccc(CC(=O)N2CCC3(CC2)NCc2ccccc2-n2ccnc23)c1	.	.	.	8%	.	.
O=[N+]([O-])/C=C/c1ccc2c(c1)OCO2	-15%	.	.	.	.	.
COc1ccccc1N1CCN(Cc2ccccc2)CC1	-2%	-6%	-10%	?	0	16
CCOC(=O)[C@]12Cc3cc(Cl)ccc3[C@H]1N(C1CCCCC1)C(=O)c1cc(OC)ccc12	.	.	.	45µM*	0	.
Cc1ccc(/C=C2/C(=O)NC(=O)N(CCc3ccc(F)cc3)C2=O)s1	0%	2%	8.9µM*	?	0	0
CN(C)c1ccc(C(=O)NC[C@H]2C[C@@H]3CCN2C[C@@H]3CN2CCCCC2)cc1	.	.	.	-15%[176 µM]	.	.
Cc1nc(-c2ccccc2Br)cc([C@H]2CN3CC[C@H]2C[C@@H]3CNC(=O)Nc2cccc(C#N)c2)n1	.	.	.	28µM*	.	.
CC(C)NC(=O)[C@H]1CN2CCC1C[C@@H]2Cn1cc(CSc2ccccc2)nn1 (stereo not given in full)	.	.	.	20%[176 µM]	.	.
O=C(O)[C@@H]1CCN1	-3%	.	.	25µM*	.	.
Cc1ccsc1/C=C1\C(=O)NC(=S)N(C)C1=O	-11%	-15%	?	?	.	.
CC(=O)c1cn(C[C@H]2CC3CCN2C[C@@H]3C(=O)NC(C)C)nn1 (stereo not given in full)	.	.	.	34%[176 µM]	.	.
CCc1ccc(CN2CCN(Cc3cc(Br)ccc3O)CC2)cc1	-4%	1%	-1%	0.63µM*	-1	3
CC(C)(C)c1ccc(O)c(N=Cc2c(O)ccc3ccccc23)c1	-3%	-23%	?	7.9µM*	14	5
CCCCOc1ccc(C(C)=O)cc1Cc1c(O)[nH]c(=S)[nH]c1=O	1%	4%	-1%	13%	0	4
CC(C)c1ccc(N2C(=O)NC(=O)/C(=C/c3cnc(-c4ccccc4)nc3)C2=O)cc1	1%	?	?	16µM*	0	-4
O=C1NC(=O)N(Cc2ccc(F)cc2)C(=O)/C1=C\c1ccoc1	-6%	2%	25µM*	?	3	-19
COC(=O)C1=C(C)NC(=S)NC1c1ccc(N(CCCl)CCCl)cc1Cl (stereo not given)	-6%	1%	13%	35µM*	3	23
O=C(Oc1c(Cl)cc(Cl)c2ccccc12)N1CCCCC1	1%	-8%	-8%	?	68*	-13
CCN1CCN(Cc2cc(Br)ccc2O)CC1	-5%	3%	1%	14%	0	5
Cc1ccc(C(=O)N2[C@H]3CC[C@@H]2c2cnc(-c4ccc(F)cc4)nc2C3)cn1	.	.	.	40µM*	.	.
CCC(C)N1C(=O)/C(=C\c2ccc(N3CCCCCC3)cc2)C(=O)NC1=S (stereo not given)	-2%	-1%	22µM*	?	-1	16
COc1ccc(C2SCC(=O)Nc3c2c(C)nn3C)cc1 (stereo not given)	.	.	.	-16%	.	.
COc1ccccc1N1CCN(Cc2ccc3c(c2)OCO3)CC1	-5%	-2%	-4%	0.71µM*	-1	-8
O=C(Nc1ccc(OC(=O)N2CCCCC2)cc1)N1CCOCC1	-16%	-1%	4%	-12%	0	27
CCn1c(O)c(/C=N/NC(=O)c2ccncc2)c(=O)n(CC)c1=S	-4%	?	7.9µM*	-29%	1	-2
COCCCn1c(=O)/c(=C/c2ccccc2OC(F)F)s/c1=C(\C#N)C(=O)NCCOC	-1%	-8%	?	-11%	1	-3
C=CCN1C(=O)/C(=C\c2ccc(N3CCOCC3)o2)C(=O)NC1=S	-2%	-14%	?	?	3	-9

Screening results as filed in PubChem BioAssay.
